Data published in article PMC5540273 (PLoS ONE, 2017).

What was measured:
Settings in all cases: concentration: 1 μM, replicates: in singlicate; n = 1
[1] = test system: MAP4K2
[2] = test system: MAP4K3
[3] = test system: MAP4K4
[4] = test system: MAP4K5
[5] = test system: MAPKAPK2
[6] = test system: MAPKAPK5
[7] = test system: MARK1
[8] = test system: MARK2
[9] = test system: MARK3
[10] = test system: MARK4
[11] = test system: MAST1
[12] = test system: T1, MEK1
T1 construct: gene MAP2K1

[13] = test system: T2, MEK2
T2 construct: gene MAP2K2

[14] = test system: T3, MEK3
T3 construct: gene MAP2K3

[15] = test system: T4, MEK4
T4 construct: gene MAP2K4

[16] = test system: T5, MEK5
T5 construct: gene MAP2K5

[17] = test system: T6, MEK6
T6 construct: gene MAP2K6

[18] = test system: MELK
[19] = test system: MERTK
[20] = test system: MET
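Also: KINOMEscan kinase panel screen.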

| Compound | %Inh [1] [%] | %Inh [2] [%] | %Inh [3] [%] | %Inh [4] [%] | %Inh [5] [%] | %Inh [6] [%] | %Inh [7] [%] | %Inh [8] [%] | %Inh [9] [%] | %Inh [10] [%] | %Inh [11] [%] | %Inh [12] [%] | %Inh [13] [%] | %Inh [14] [%] | %Inh [15] [%] | %Inh [16] [%] | %Inh [17] [%] | %Inh [18] [%] | %Inh [19] [%] | %Inh [20] [%] |
| --- | --- | --- | --- | --- | --- | --- | --- | --- | --- | --- | --- | --- | --- | --- | --- | --- | --- | --- | --- | --- |
| Cc1ccc(-c2nc(Nc3ccncc3)c3ccccc3n2)s1 [GSK189015] | 0 | 19 | 23 | 15 | 25 | 0 | 7 | 0 | 22 | 13 | 0 | 11 | 1 | 0 | 11 | 17 | 0 | 0 | 11 | 10 |
| Cc1c(Cn2c(C)c(C)n3c(=O)cc(N4CCOCC4)nc23)cccc1C(F)(F)F [GSK2328680] | 0 | 0 | 0 | 0 | 16 | 0 | 0 | 0 | 19 | 0 | 0 | 0 | 0 | 0 | 0 | 0 | 0 | 1 | 0 | 0 |
| Nc1nccc(-c2c(-c3ccc(F)cc3)ncn2C2CCN(Cc3ccccc3)CC2)n1 [SB-219980] | 19 | 16 | 10 | 73 | 0 | 0 | 5 | 1 | 0 | 1 | 4 | 7 | 9 | 19 | 38 | 28 | 21 | 15 | 0 | 0 |
| Cc1nccc(-c2c(-c3ccc(F)cc3)ncn2CCCN2CCOCC2)n1.Cl [SB-282975] | 0 | 1 | 30 | 37 | 0 | 4 | 0 | 4 | 7 | 45 | 71 | 1 | 33 | 2 | 9 | 19 | 0 | 19 | 24 | 0 |
| CC(C)c1cc(-c2ccc3c(N)n[nH]c3c2)nc(N)n1 [GSK2250882] | 0 | 0 | 1 | 0 | 23 | 0 | 0 | 9 | 0 | 0 | 0 | 0 | 0 | 0 | 8 | 29 | 5 | 15 | 21 | 0 |
| COC(=O)C(NC(=O)NC1CCN(c2ccnc(Nc3ccc(F)cc3)n2)C1)c1ccccc1 (stereo not drawn) [GSK1379712] | 0 | 0 | 1 | 2 | 18 | 6 | 0 | 7 | 1 | 8 | 0 | 19 | 0 | 0 | 16 | 86 | 0 | 20 | 0 | 0 |
| Cc1ccc(NC(=O)c2ccc(Cl)cc2)cc1-c1ccc(C(=O)Nc2ccncc2)cc1 [GSK1398467] | 0 | 0 | 13 | 3 | 24 | 0 | 36 | 80 | 0 | 0 | 0 | 0 | 0 | 0 | 3 | 0 | 0 | 0 | 18 | 0 |
| CC(=O)c1c(C)c2cnc(Nc3ccc(N4CCNCC4)cn3)nc2n(C2CCCC2)c1=O | 0 | 17 | 0 | 0 | 0 | 0 | 6 | 0 | 0 | 13 | 0 | 0 | 0 | 0 | 0 | 1 | 0 | 5 | 0 | 0 |
| Cc1ccc(NC(=O)Nc2ccccc2)cc1-c1ccc(C(=O)Nc2ccncc2)cc1 [GSK1398471] | 0 | 2 | 1 | 0 | 1 | 0 | 0 | 1 | 45 | 0 | 0 | 0 | 0 | 0 | 23 | 4 | 8 | 11 | 40 | 4 |
| COc1ccc(CSc2nnc(-c3ccc4ncsc4c3)o2)cc1C(F)(F)F | 0 | 0 | 0 | 0 | 0 | 0 | 0 | 24 | 0 | 2 | 0 | 0 | 9 | 9 | 0 | 0 | 24 | 0 | 16 | 0 |
| Cc1cnc(N)c(/C=C/c2cncc(C(=O)NCCc3ccc(Cl)cc3Cl)c2)c1.Cl [GSK190937] | 4 | 0 | 17 | 18 |  |  | 0 | 6 | 0 | 0 | 5 | 0 | 0 | 0 | 34 | 41 | 0 | 2 | 29 | 0 |
| CN1c2ccc(-c3ccc(C(N)=O)cc3)cc2-c2[nH]ncc2S1(=O)=O | 1 | 6 | 29 | 23 | 0 | 0 | 14 | 0 | 0 | 27 | 0 | 41 | 17 | 16 | 0 | 24 | 0 | 10 | 46 | 14 |
| Cn1cnc2c(N)ncnc21 [SKF-97623] | 0 | 14 | 0 | 13 | 25 | 0 | 0 | 0 | 0 | 0 | 44 | 0 | 0 | 13 | 0 | 23 | 0 | 0 | 16 | 2 |
| NS(=O)(=O)c1cccc(N/C=C2\C(=O)Nc3ccc(S(=O)(=O)Cc4c(Cl)cccc4Cl)cc32)c1 [GSK398099] | 0 | 19 | 28 | 0 | 20 | 0 | 0 | 0 | 0 | 0 | 0 | 0 | 0 | 1 | 23 | 14 | 0 | 0 | 0 | 23 |
| COc1nccc(-c2c(-c3ccc(F)cc3)ncn2CCCN2CCOCC2)n1 [SB-282852] | 0 | 0 | 0 | 0 | 5 | 0 | 0 | 7 | 24 | 0 | 20 | 0 | 25 | 31 | 23 | 7 | 0 | 0 | 19 | 0 |
| COc1ccc(Nc2nccc(NCCNC(=O)Nc3cc(C)ccc3C)n2)cc1 [GSK1379899] | 0 | 3 | 16 | 26 | 15 | 0 | 0 | 0 | 0 | 9 | 0 | 0 | 0 | 0 | 0 | 66 | 0 | 0 | 11 | 0 |

| Compound | %Inh [1] [%] | %Inh [2] [%] | %Inh [3] [%] | %Inh [4] [%] | %Inh [5] [%] | %Inh [6] [%] | %Inh [7] [%] | %Inh [8] [%] | %Inh [9] [%] | %Inh [10] [%] | %Inh [11] [%] | %Inh [12] [%] | %Inh [13] [%] | %Inh [14] [%] | %Inh [15] [%] | %Inh [16] [%] | %Inh [17] [%] | %Inh [18] [%] | %Inh [19] [%] | %Inh [20] [%] |
| --- | --- | --- | --- | --- | --- | --- | --- | --- | --- | --- | --- | --- | --- | --- | --- | --- | --- | --- | --- | --- |
| CC(=O)c1cccc(NC(=O)NC2CCN(c3ccnc(Nc4ccc(F)cc4)n3)C2)c1 (stereo not drawn) [GSK1379710] | 11 | 8 | 13 | 16 | 16 | 0 | 0 | 0 | 16 | 0 | 30 | 6 | 16 | 9 | 57 | 34 | 9 | 12 | 40 | 0 |
| O=C1NC(=O)C(c2ccc(Cl)cc2)=C1Nc1cccc(Cl)c1 [SB-317651] | 6 | 1 | 0 | 0 | 0 | 0 | 0 | 13 | 6 | 0 | 23 | 0 | 13 | 27 | 0 | 4 | 3 | 16 | 2 | 0 |
| CCc1ccc(-c2ccc3c(c2)-c2n[nH]cc2S(=O)(=O)N3C)cc1 | 0 | 15 | 15 | 12 | 0 | 0 | 0 | 0 | 0 | 0 | 0 | 10 | 86 | 13 | 0 | 8 | 0 | 9 | 0 | 0 |
| COc1ccc(-c2coc3ccc(-c4nnc(C)o4)cc23)cc1 | 0 | 0 | 0 | 0 | 0 | 0 | 100 | 30 | 0 | 100 | 0 | 0 | 4 | 0 | 1 | 0 | 0 | 0 | 8 | 0 |
| CNC(=O)c1ccc(C)c(-n2c(C)cc(OCc3ccc(F)cc3F)c(Br)c2=O)c1 | 0 | 0 | 0 | 0 | 0 | 0 | 0 | 1 | 0 | 0 | 0 | 0 | 0 | 0 | 0 | 0 | 0 | 14 | 0 | 0 |
| c1ccc(-c2ccnc3[nH]ccc23)cc1 [SB-693578] | 32 | 22 | 0 | 0 | 26 | 0 | 100 | 0 | 0 | 62 | 44 | 49 | 29 | 10 | 28 | 45 | 0 | 0 | 15 | 0 |
| FC(F)(F)c1ccccc1-c1cc(-c2c[nH]nc2-c2ccccn2)ccn1 [GW679396] | 0 | 0 | 10 | 3 | 0 | 8 | 0 | 0 | 0 | 12 | 4 | 0 | 0 | 0 | 16 | 0 | 0 | 0 | 26 | 0 |
| Cn1cncc1C(=O)NC1CCN(c2ccnc(Nc3ccc(F)cc3)n2)C1 (stereo not drawn) [GSK1379717] | 0 | 0 | 7 | 30 | 4 | 0 | 0 | 0 | 0 | 0 | 0 | 0 | 0 | 11 | 28 | 3 | 0 | 0 | 5 | 0 |
| O=C1NC(=O)C(c2ccc(Cl)cc2)=C1Nc1ccc(O)cc1 [SB-340867] | 0 | 0 | 0 | 0 | 8 | 0 | 0 | 1 | 20 | 0 | 24 | 0 | 0 | 9 | 0 | 8 | 0 | 1 | 0 | 0 |
| O=c1cc(N2CCOCC2)nc2n(Cc3ccccc3F)ccn12 [GSK2297428] | 0 | 0 | 0 | 0 | 0 | 0 | 100 | 0 | 0 | 69 | 0 | 0 | 0 | 0 | 0 | 0 | 0 | 0 | 42 | 0 |
| Fc1ccc(-c2nc[nH]c2-c2ccncc2)cc1 [SB-217360] | 0 | 2 | 10 | 0 | 0 | 0 | 12 | 4 | 0 | 30 | 0 | 36 | 58 | 32 | 6 | 66 | 0 | 0 | 19 | 0 |
| Cl.Cl.Cl.N#Cc1ccc(CCNc2nccc(-c3cccc(CN4CCNCC4)c3)n2)cc1 [GSK2137462] | 0 | 8 | 21 | 4 | 0 | 0 | 0 | 6 | 25 | 0 | 0 | 0 | 0 | 5 | 20 | 35 | 7 | 38 | 20 | 0 |
| COc1ccc(CSc2nnc(-c3ccc4c(c3)CCO4)o2)cc1 | 0 | 0 | 0 | 0 | 0 | 0 | 0 | 21 | 0 | 0 | 7 | 0 | 0 | 0 | 0 | 1 | 0 | 0 | 0 | 0 |
| COc1ccc(CSc2nnc(-c3ccc4nccn4c3)o2)cc1C(F)(F)F | 37 | 16 | 7 | 3 | 33 | 27 | 10 | 44 | 0 | 6 | 0 | 13 | 21 | 43 | 51 | 0 | 0 | 16 | 5 | 2 |
| CNc1cc(-c2ccc3c(N)n[nH]c3c2)nc(N)n1 [GSK2224810] | 22 | 20 | 0 | 0 | 49 | 0 | 0 | 7 | 0 | 0 | 18 | 2 | 0 | 0 | 18 | 37 | 14 | 48 | 31 | 0 |
